Laboratory results as given in PubChem BioAssay.

Experiment: Pseudomonas biofilm growth suppression – PAO1 strain, BacTiter-Glo luminescence, LB-PBS, primary screen (AID 1144)
Settings: P. aeruginosa PAO1 biofilm, 12 h, higher = more signal; call rule not given here

z-score, inactive:
CCOC(=O)[C@H](Cc1ccccc1)NC(=O)CCC1CC(OC(=O)NCc2ccc3c(c2)OCO3)CC2(CCCC(COC(=O)NCCOC)O2)O1 (stereo partly specified) -0.212
CCOC(=O)[C@H](Cc1ccccc1)NC(=O)CCC1CC(OC(=O)NCc2ccc3c(c2)OCO3)CC2(CCCC(COC(=O)NCCCN3CCCC3=O)O2)O1 (stereo partly specified) 0.14
COC(=O)[C@H](C)NC(=O)CCC1CC(OC(=O)NCCc2ccc(F)cc2)CC2(CCCC(COC(=O)NCCOc3ccccc3)O2)O1 (stereo partly specified) 0.706
O=C1CCCC=C1C(O)C1CCCCC1 (stereo unspecified) 0.993
CCOC(=O)NN=C1C[C@@H](O)[C@@H](O)[C@@H]2[C@@H]3C(=O)N(c4ccc(F)cc4F)C(=O)[C@@H]3CC[C@H]12 -1.05
CC(=O)OC[C@H]1O[C@H](CC=NO[C@@H](C)c2cc(-c3c(C)cc(C)cc3C)no2)C=C[C@@H]1OC(C)=O -0.176
CCOC(=O)CCN1C(=O)[C@H]2[C@H]3[C@H](O)[C@H](O)CC(=NO[C@@H]4O[C@H](CO)[C@@H](O)[C@H](O)[C@H]4O)[C@H]3CC[C@H]2C1=O 0.132
CCOC(=O)[C@H](CC(C)C)NC(=O)CCC1CC(OC(=O)NCCc2ccc(F)cc2)CC2(CCCC(COC(=O)NCc3cccc(C(F)(F)F)c3)O2)O1 (stereo partly specified) 0.074
C[C@H]1CC[C@@H](C(=O)O)N[C@@H]1c1cccc(N2CCCC2=O)c1 -0.43
CC(=O)OC[C@H]1O[C@@H](ON=C2[C@H]3CCn4c(=O)n(-c5ccccc5)c(=O)n4[C@H]3[C@H](O)[C@@H]3O[C@H]23)[C@H](OC(C)=O)[C@@H](OC(C)=O)[C@@H]1OC(C)=O 1.56
CCOC(=O)[C@H](CC(C)C)NC(=O)CCC1CC(OC(=O)NCCc2ccc(F)cc2)CC2(CCCC(COC(=O)NCCCN3CCCC3=O)O2)O1 (stereo partly specified) -0.31
CC(CCC(=O)OC[C@H]1O[C@H](C#Cc2ccccc2)C=C[C@@H]1Oc1ccc(C)cc1)=NOC[C@@H](C)[C@H](OCc1ccccc1)C(C)C -0.193
CCOC(=O)[C@H](Cc1ccccc1)NC(=O)CCC1CC(OC(=O)NCc2cccc3ccccc23)CC2(CCCC(COC(=O)NCCc3ccccc3OC)O2)O1 (stereo partly specified) 0.0213
COC(=O)[C@H](C)NC(=O)CCC1CC(OC(=O)NCCc2ccc(F)cc2)CC2(CCCC(COC(=O)NCCc3ccccc3OC)O2)O1 (stereo partly specified) 0.351
CCOC(=O)NN=C1C[C@@H](O)[C@@H](O)[C@@H]2[C@@H]3C(=O)N(C[C@@H]4CCCO4)C(=O)[C@@H]3CC[C@H]12 -0.973
CON=C1c2cc(OC)ccc2O[C@H](c2cccc(OC)c2)[C@H]1O -0.243
COC(=O)[C@H](C)NC(=O)CCC1CC(OC(=O)NCc2ccc3c(c2)OCO3)CC2(CCCC(COC(=O)NCCC(C)C)O2)O1 (stereo partly specified) -0.174
C[C@H]1C=CCC(=O)OC[C@H](C)C(=O)N2CCC[C@H]2C(=O)OC1 -0.324
CCCNC(=O)OC[C@H]1O[C@H](CCON=C2C[C@@H](O)[C@@H](O)[C@@H]3[C@@H]4C(=O)N(CC)C(=O)[C@@H]4CC[C@@H]23)C=C[C@@H]1Oc1ccc(OC)cc1 1.08
COC(=O)[C@@H]1CC[C@H](C)[C@@H](c2ccc(C)cc2)N1C(=O)c1ccc(C=NO[C@@H](C)c2cc(-c3c(C)cc(C)cc3C)no2)cc1 0.209
CC(C)(C)N1C(=O)[C@H]2[C@H]3[C@H](O)[C@H](O)CC(=NNC(=O)OCc4ccccc4)[C@H]3CC[C@H]2C1=O -0.497
CO[C@@H]1COC(=O)CC=C[C@H](C)[C@H](OC)COC(=O)[C@@H]2CCCN2C(=O)CC=C[C@H]1C 0.243
Cc1cc2c(nc1C)CCCCN2CC(O)CN1CCCc2nc(-c3ccc(Br)cc3)ccc21 (stereo unspecified) -0.708
COc1ccc(O[C@H]2C=C[C@@H](C#Cc3ccccc3)O[C@@H]2CO)cc1 0.451
C#CCCCON=C1C[C@@H](O)[C@@H](O)[C@@H]2[C@@H]3C(=O)N(C[C@@H]4CCCO4)C(=O)[C@@H]3CC[C@H]12 0.428
O=C1[C@H]2[C@H]3[C@H](O)[C@H](O)CC(=NO[C@@H]4O[C@H](CO)[C@@H](O)[C@H](O)[C@H]4O)[C@@H]3CC[C@H]2C(=O)N1c1cccc(Oc2ccccc2)c1 -0.774
CC#CCOCCC=C1c2ccccc2[C@@H](OC)[C@@H]1C -0.445
CCOC(=O)[C@H](CC(C)C)NC(=O)CCC1CC(OC(=O)NCc2ccc3c(c2)OCO3)CC2(CCCC(COC(=O)NCCOc3ccccc3)O2)O1 (stereo partly specified) -0.393
CON=C(C)CCN1CCCCc2nc(C)c(C)cc21 -0.0896
C=CC[C@@H]1C=C[C@H](ON=CC[C@@H]2C=C[C@H](OC(C)=O)[C@@H](COC(C)=O)O2)[C@@H](CO)O1 -0.325
C[C@@H]1CC[C@@H](C(=O)O)N[C@H]1c1cccc(N2CCOCC2)c1 -1.08
CC(=O)OC[C@H]1O[C@H](CC=NOC[C@@H](O)COCc2ccco2)C=C[C@@H]1OC(C)=O -0.196
CC(CCN1CCc2nc(-c3ccccc3)c(-c3ccccc3)cc2C1)=NO[C@H](C)c1cn([C@H](CO)Cc2ccccc2)nn1 -0.413
CCOC(=O)CCN1C(=O)[C@H]2[C@H]3[C@H](O)[C@H](O)CC(=NNC(=O)OCc4ccc(OC)cc4)[C@H]3CC[C@H]2C1=O 0.136
CC(=O)OC[C@H]1O[C@@H](ON=C(C)CCC(=O)OC[C@H]2O[C@H](C#Cc3ccccc3)C=C[C@@H]2Oc2ccc(C)cc2)[C@H](OC(C)=O)[C@@H](OC(C)=O)[C@@H]1OC(C)=O -0.238
O=C1CCCC=C1C(O)c1ccc([N+](=O)[O-])cc1 (stereo unspecified) 0.843
